Dicer processing = blocks human Dicer maturation of pre-miR-21 | Q9UPY3 | AID 1347074 | 47,000 compounds, 6% hits | cat-ELCCA pre-miR-21 Dicer processing, chemiluminescence; active compounds read high | z-score at 25 µM; in the data active = z-score above about 3, passing the limit was not always enough;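 note: higher signal means more uncleaved substrate so more Dicer inhibition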
Large screens that a line does not name were inactive. The sample as a whole holds a higher share of hits than the screen did.

CN(C)c1ccc(Nc2nc(-c3cccs3)cs2)cc1	none
CC(=C/C(=O)O)/C(=C\c1ccncc1)C(=O)O	none
CCOC(=O)C1=C(C)NC2=C(C(=O)CC(c3ccccc3)C2)C1c1ccc(C)o1 (stereo unspecified)	none
Cc1ccc(CN2C(=O)C3C(c4ccccc4Cl)OC4(C(=O)c5ccccc5C4=O)C3C2=O)cc1 (stereo unspecified)	none
CC(=O)Oc1ccc(C2C(C(=O)OC3CCCC3)=C(C)NC3=C2C(=O)CCC3)cc1 (stereo unspecified)	none
N#C/C(=C\c1ccccc1Cl)S(=O)(=O)c1ccccn1	none
COc1ccc(CCNC(=S)Nc2ccc(S(=O)(=O)N3CCCCC3)cc2)cc1OC	none
O=C(O)CCCC(=O)Nc1ccn(-c2ccccc2)n1	none
COC(=O)C1=C(C)NC2=C(C(=O)CC(c3ccc(OC)c(OC)c3)C2)C1c1ccc(F)cc1 (stereo unspecified)	Dicer processing 4.5
COc1ccc(C2CC(=O)C3=C(C2)NC(C)=C(C(=O)OC(C)C)C3c2ccccn2)cc1 (stereo unspecified)	none
Cn1cc(Cl)c(/C=C(\C#N)S(=O)(=O)C(C)(C)C)n1	Dicer processing 4.23
O=C(NC(=S)Nc1ccccc1Cl)c1cnn2c(C(F)(F)F)cc(C(F)(F)F)nc12	none
O=c1[nH]c(/C=C/c2ccccc2O)nc2ccccc12	none
CC(C)(CO)NC(=S)Nc1ccc(F)cc1	none
Cc1c2n(c3ccccc13)CC/C2=N\Nc1cccc(C(F)(F)F)c1	none
COc1ccc(OC)c(C2C(C#N)=C(N)Oc3n[nH]c(C(C)(C)C)c32)c1 (stereo unspecified)	none
CC(C)C(=O)N(c1cc2sc(=O)oc2c2ccccc12)S(=O)(=O)c1cccs1	none
COc1cc(O)ccc1C1Nc2ccccc2-c2cc(C)nn21 (stereo unspecified)	none
NC(=O)CN1C(C(=O)c2ccccc2)=C(NCc2ccccc2)c2ccccc2S1(=O)=O	none
Cc1nc(N(C)C)c(C#N)c(C)c1[N+](=O)[O-]	none
CCCOC(=O)C1=C(C)NC2=C(C(=O)CC(c3cccs3)C2)C1c1coc2ccc(C)cc2c1=O (stereo unspecified)	none
O=C(O)/C=C/C(=O)Nc1ccc(C(=O)O)c(O)c1	Dicer processing 4.68
Cc1[nH]nc2c1C(c1ccccc1)C(C#N)=C(N)O2 (stereo unspecified)	none
S=C(NCCc1ccccc1)N/N=C/c1ccccc1Cl	none
Cc1ccc(-c2cnc3c(-c4ccc(Cl)cc4)cnn3c2N)cc1	none
Cc1ccc(C)c(N2C(=O)C3C4c5ccccc5C(CO)(c5ccccc54)C3C2=O)c1 (stereo unspecified)	none
COc1ccc(OC)c(-c2sccc2CC(=O)O)c1	Dicer processing 3.77
O=C(CCc1ccncc1)NNC(=O)N1Cc2ccccc2Oc2ccc(Cl)cc21	Dicer processing 3.1
Cc1ccc(C2/C(=C(\O)c3ccccc3)C(=O)C(=O)N2CCN2CCOCC2)o1 (stereo unspecified)	none
Cc1ccc2c(=O)c(C(=O)c3ccccc3)coc2c1	Dicer processing 5.5
CC(C)(C)c1ccc(-c2nnc3n2N=C(c2ccccc2O)CS3)cc1	none
O=C(O)c1ccc(-c2ccc(Br)cc2)cc1	none
COC(=O)CSc1nc(NC(C)=O)nc(C)c1Br	Dicer processing 3.1
CCCOc1ccc(C2C(C#N)=C(N)Oc3n[nH]c(CCC)c32)cc1 (stereo unspecified)	none
C=CCOC(=O)COc1ccc2c(c1)oc(=O)c1ccccc12	none
Nc1nc(-c2cccnc2)nn1S(=O)(=O)c1ccccc1	none
NNC(=O)CO/N=C/c1ccc(Cl)cc1Cl	none
Cc1ccc(-c2nc3ncccc3o2)cc1N	none
CCc1c(OS(=O)(=O)c2ccc(C)cc2)c2ccccc2n(C)c1=O	none
O=C(Nc1c(C(=O)c2ccc(F)cc2)oc2ccccc12)c1ccccc1	none
Cc1ccc(-c2noc(COc3ccc(Cl)cc3)n2)cc1	none
O=C(Nc1ccc2ccccc2n1)c1ccccc1Cl	Dicer processing 3.25
CC1(C)CC(=O)c2c(S(C)(=O)=O)sc(Br)c2C1	none
CC1=C(C#N)C(c2ccc(C(F)(F)F)cc2Cl)C2=C(CCCC2=O)N1 (stereo unspecified)	none
Cc1cc(C)c2c3c(sc2n1)C(=O)N(c1cccc(C(F)(F)F)c1)CC(=O)N3	none
CC(C)c1ccc(N2CC(C(=O)O)CC2=O)cc1 (stereo unspecified)	none
COC(=O)C1C(c2ccc(O)cc2)C(C(=O)OC)S(=O)(=O)CS1(=O)=O (stereo unspecified)	none
CCOC(=O)c1nc[nH]c1C(=O)OCC	none
O=C(NNC(=S)Nc1ccccc1C(F)(F)F)c1ccc(-c2ccc(Cl)cc2)s1	Dicer processing 4.3
CSc1nc(CSc2ccc(Cl)cc2)nc(C2CC2)c1C#N	none
COc1ccc(OC)c(C2C(C(=O)OCC(C)C)=C(C)NC3=C2C(=O)CC(c2cccs2)C3)c1 (stereo unspecified)	Dicer processing 3.1
Nc1ccc(-c2nc3cc(Cl)ccc3o2)cc1	Dicer processing 3.19
Cc1cc(Sc2ccc(C(F)(F)F)cc2[N+](=O)[O-])c(Cl)cc1Cl	none
COc1cc(C(F)(F)F)nc2ccc(C)c(NC(=O)Nc3ccc(Cl)cc3)c12	none
CN(C)c1ccc(C2CC(=O)C3=C(C2)Nc2ccccc2NC3c2ccccc2)cc1 (stereo unspecified)	Dicer processing 4.8
Cc1ccc(S(=O)(=O)N2CCN(Cc3ccc4c(c3)OCO4)CC2)cc1	Dicer processing 7.4
COc1cc(C2c3c(oc4ccccc4c3=O)C(=O)N2c2nncs2)ccc1O (stereo unspecified)	none
CCOc1ccccc1Nc1cc(C)nc2ccc(OC)cc12	none
COc1ccccc1CNc1nc2ccccc2n1CCN1CCOCC1	Dicer processing 6.2
Cc1cc(NC(=O)CCSc2nc(-c3ccco3)cc(C(F)(F)F)n2)n(-c2ccccc2)n1	none
COc1ccc(O)c(C2=NN3C(C2)c2cccc(OC)c2OC3c2cccc(O)c2)c1 (stereo unspecified)	Dicer processing 5.1
Cn1c(=O)c2cn(-c3ccc(Cl)cc3)cc2n(C)c1=O	none
COCCOC(=O)C1=C(C)Nc2nc3ccccc3n2C1c1ccc(C(C)C)cc1 (stereo unspecified)	none
COc1ccc(OC2C(=O)N(Cc3ccc(F)cc3)C2c2ccc3c(c2)OCO3)cc1 (stereo unspecified)	Dicer processing 3.63
COc1ccc(CN=C(C)C2CCOC2=O)cc1 (stereo unspecified)	none
CCC/C(O)=c1\c(=O)nc2ccc(Cl)c3c2=c1c1ccccc1c3=O	none
CCOc1ccccc1NC1OC(=O)c2ccccc21 (stereo unspecified)	none
S=C(NCc1csc2ccccc12)NCC1CC1	Dicer processing 4
CC1CCC(C(C)C)C(OC(=O)Cn2c[n+](C)c3ccccc32)C1 (stereo unspecified)	none
C=CCOc1cccc(C2c3c(oc4ccccc4c3=O)C(=O)N2Cc2ccc3c(c2)OCO3)c1 (stereo unspecified)	none
CC1CCC2C(=O)N(c3cccc(O)c3)C(=O)C2C1 (stereo unspecified)	none
CC(C)(Oc1ccc2ccccc2c1)C(=O)O	none
Cc1ccc(-c2nc(-c3ccccc3)no2)cc1	none
O=C(O)CN1C(=O)c2cccc3cc([N+](=O)[O-])cc(c23)C1=O	none
Fc1ccc(-n2nnnc2-c2cnn(-c3ccccc3Cl)c2C(F)(F)F)cc1	none
Cc1cc(=O)n2ncnc2n1CC(=O)NN	Dicer processing 3.1
COc1ccc2nc(C)cc(Cl)c2c1	none
Cn1ccnc1SCC(=O)Nc1ccc(C(C)(C)C)cc1	none
O=C1CC(c2ccco2)CC2=C1C(c1ccco1)Nc1ccccc1N2 (stereo unspecified)	none
CC(=O)c1sc2ccc(C)cc2c1C	none
O=C1CC(c2ccc(Cl)cc2)Cc2c1cnc1[nH]n(-c3ccccc3)c(=O)c21 (stereo unspecified)	none
O=[N+]([O-])c1ccc(N2CCCCC2)c(C(F)(F)F)c1	none
COc1cccc(CN2CCN(Cc3cc(Br)ccc3O)CC2)c1OC	Dicer processing 3.8
Cc1ccc(S(=O)(=O)Nc2ncccc2OCc2ccc(Cl)c(Cl)c2)cc1	none
CC(C)C(=O)N(c1ccc2oc(=O)sc2c1)S(=O)(=O)c1cccs1	none
OC1(c2ccc(Cl)cc2)CCN(Cc2cn[nH]c2-c2ccc(F)cc2)CC1	none
CC12CN3CC(C)(CN(C1)C3c1ccc([N+](=O)[O-])o1)C2 (stereo unspecified)	none
